The record followed here is PubChem BioAssay AID602292 (National Center for Advancing Translational Sciences (NCATS), 2012).

Each structure is given as a SMILES string. Screen size: about 1,300 compounds; about 380 (29%) were called active. Another 37% or so got no clear call; they are omitted. Calls follow the shape of the dose curve; as a rule, active = well fitted inhibition curve with a large enough effect; inconclusive = small, poorly fitted or top-dose-only effect; inactive = flat fitted curve, though single readings scatter. The list shows a part of the results. Where a call stands in place of a potency, no number is given.
Potency is read from the fitted curve at half-maximal effect.

The target in this assay is Thyrotropin receptor (Homo sapiens) (UniProt P16473). The assay is described as follows: qHTS for antagonists of the Thyroid Stimulation Hormone Receptor: Hit Validation in Primary Screen. Also: nearly all actives have a fitted effect of over 80% in size. Particulars: TSHR-expressing cells, cAMP antagonist mode; series mostly up to 58 µM. The procedure, abridged: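 Competitive HTRF detected cAMP in lysates of TSHR cells, read 30 minutes after antibody and d2 addition at room temperature. Before lysis, cells had 2 hours at 37 deg C with compound plus EC80 TSH, 4nM final.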
Chain of Thyrotropin receptor (Homo sapiens) (P16473 whole entry, looked up): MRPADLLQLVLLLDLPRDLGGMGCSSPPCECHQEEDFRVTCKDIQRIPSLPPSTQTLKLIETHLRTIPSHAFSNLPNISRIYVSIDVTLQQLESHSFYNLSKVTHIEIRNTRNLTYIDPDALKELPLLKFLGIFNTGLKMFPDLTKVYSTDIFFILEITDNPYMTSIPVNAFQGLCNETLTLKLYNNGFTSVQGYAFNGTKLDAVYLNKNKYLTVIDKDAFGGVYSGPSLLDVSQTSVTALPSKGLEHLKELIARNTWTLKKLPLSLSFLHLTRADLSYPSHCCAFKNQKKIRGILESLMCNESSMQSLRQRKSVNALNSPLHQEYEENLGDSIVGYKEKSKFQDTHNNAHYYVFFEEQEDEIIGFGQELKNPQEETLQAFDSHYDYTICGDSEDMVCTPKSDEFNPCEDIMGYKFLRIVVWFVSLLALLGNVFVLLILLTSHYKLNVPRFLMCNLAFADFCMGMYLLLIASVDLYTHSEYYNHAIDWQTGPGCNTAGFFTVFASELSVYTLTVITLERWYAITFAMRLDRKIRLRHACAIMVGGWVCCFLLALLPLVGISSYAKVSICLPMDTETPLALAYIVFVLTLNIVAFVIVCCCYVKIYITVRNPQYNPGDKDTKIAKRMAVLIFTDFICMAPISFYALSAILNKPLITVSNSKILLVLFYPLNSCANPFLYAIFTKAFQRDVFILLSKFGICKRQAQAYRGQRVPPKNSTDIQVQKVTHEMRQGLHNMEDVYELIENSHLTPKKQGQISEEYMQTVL
Background: Quantitative high-throughput screening tests each substance at several concentrations.
Consider `O=C(/C=C/c1ccc(OCCCF)cc1)Nc1ccnc(-c2ccncc2)n1`, for which the Potency result is “inactive”. As to `O=C(Nc1nc(-c2cccs2)c(-c2cccs2)s1)C1CCCC1`, the Potency was 19 µM (active). As for `CC(Sc1nnc2c(n1)[nH]c1ccccc12)C(=O)N(C)C1CCCCC1` (stereo unspecified), the figure is 26.9 µM (active). As for `CCOc1cc(NC(=O)C2CC2)c(OCC)cc1NC(=O)c1cccc(F)c1`, the entry is “inactive”. On to `Cc1cc(OCc2cc(C(=O)NCc3csc(C(C)C)n3)no2)cc(C)c1Cl`, for which the Potency result was “inactive”.

In the case of `O=C(NC(=S)Nc1ccccc1)c1cc(-c2ccccc2)nc2ccccc12`, the Potency entry is “inactive”. As for `CC(C)NC(=O)COc1coc(CN2CCN(c3ccccc3F)CC2)cc1=O`, the entry is “inactive”. As for `O=C(NC(=S)Nc1ccc(C(=O)N2CCOCC2)cc1)c1ccc([N+](=O)[O-])cc1`, the entry is “inactive”; as for `COc1ccc(-c2c(C(F)(F)F)[nH]n3c(=O)cc(-c4ccccc4)nc23)cc1`, 19 µM (active). `Cc1ccc(NC(=O)c2cccc(OCc3c(C)noc3C)c2)cc1S(=O)(=O)Nc1ccccc1Cl`: the Potency result is “inactive”.

Turning to `Cc1onc(-c2c(Cl)cccc2Cl)c1C(=O)N1CCc2ccccc2C1`, the Potency result is “inactive”. Under `CCN(CC)C(=O)Cn1c(=O)n(-c2ccccc2)c(=O)c2sccc21` stands “inactive”. For the compound `CCN(c1ccccc1)S(=O)(=O)c1ccc(C(=O)N(CCCN(C)C)c2nc3cc4c(cc3s2)OCO4)cc1`, the Potency result is “inactive”. Regarding `Cc1ccc(F)cc1CNC(=O)c1cc(COc2ccc3ncccc3c2)on1`, the Potency was 21.3 µM (active). As for `COc1ccc(NC(=O)CCNS(=O)(=O)c2ccc3c(c2)CC(C)N3C(C)=O)cc1` (stereo unspecified), the entry is “inactive”; as for `Cc1cc(=O)oc2ccc(OCc3ccccc3)cc12`, “inactive”. As for `COc1cccc(/C=N/NC(=O)C(=O)N2CCCC2)c1O`, the entry is “inactive”; as for `CC(C)Nc1nc(SC(C)C(=O)Nc2ccccc2)nc(N(C)C)n1` (stereo unspecified), “inactive”; as for `COc1cccc(CN(C)C(=O)c2ccc(Oc3ccccc3)cc2)c1OC`, 37.9 µM (active).

Take `CN(C)c1ccc(N/C=C/C(=O)C(F)(F)F)cc1`: the Potency entry was “inactive”. With `Cc1onc(-c2ccccc2)c1NC(=O)N(Cc1ccccc1)C(C)C`, the Potency entry was “inactive”.

Regarding `CCn1nnc2cc(C(=O)NCC(c3ccccc3OC)N(C)C)ccc21` (stereo unspecified), the Potency entry was “inactive”. For `COc1ccc(-c2csc(NC(=O)c3ccccc3NS(=O)(=O)c3ccc(F)c(F)c3)n2)cc1`, the Potency is 5.36 µM (active).

Take `O=C(O)c1ccccc1NS(=O)(=O)c1cccc(-n2sc3ccccc3c2=O)c1`: the Potency is 23.9 µM (active).

Take `CCCCNC(=O)c1sc(=S)n2c1[nH]c(=O)c1ccccc12`: the Potency is 4.78 µM (active).

Regarding `O=C1C(SCCO)=C(SCCO)C(=O)c2ccccc21`, the Potency was 3.38 µM (active). With `Cc1ccc(CCNC(=O)CN2C(=O)COc3ccc(S(=O)(=O)N4CCC(C)CC4)cc32)cc1`, the Potency result was “inactive”. With `COc1ccccc1N1CCN(c2nc(C)nc3c2oc2ccccc23)CC1`, the Potency is 26.9 µM (active). As for `CN(CC(=O)Nc1ccccc1C(F)(F)F)Cc1c(O)ccc2ccccc12`, the entry is “inactive”; as for `O=C(c1ccc(Cl)c(S(=O)(=O)N2CCCCC2)c1)N1CCCC1`, “inactive”; as for `Cc1cccc(/C=C/C(=O)c2cc(Br)ccc(=O)c2O)c1`, 15.1 µM (active). As for `Cc1ccc(S(=O)(=O)NCCNS(=O)(=O)c2ccc(C)cc2)cc1`, the entry is “inactive”; as for `CN(C)C(=O)[C@H]1C[C@H]1[C@@H](O)[C@H](CO)NC(=O)[C@H](COCc1ccccc1)NC(=O)OC(C)(C)C`, “inactive”. As for `CC1(C)CC(O)CC(C)(C)N1CC(O)COCc1ccccc1` (stereo unspecified), the entry is “inactive”; as for `O=C(COC(=O)c1ccccc1C(=O)c1ccc(Cl)c([N+](=O)[O-])c1)NC1CCCCCC1`, 23.9 µM (active); as for `Cc1ccc(S(=O)(=O)c2c(C(=O)c3ccccc3)cnc3cc4c(cc23)OCCO4)cc1`, “inactive”.

As for `CNC(=S)n1cnc(N)n1`, the Potency entry was “inactive”. On to `CC(C)C1Nc2ccc(C(=O)N3CCN(c4ccccn4)CC3)cc2NC1=O` (stereo unspecified), for which the Potency result is “inactive”.

On to `O=C(Oc1c(Br)cc([N+](=O)[O-])cc1Br)c1cccnc1`, for which the Potency is 4.26 µM (active). For `Cc1ccc(CS(=O)(=O)c2ncc(Cl)c(C(=O)Nc3nnc(C(C)C)s3)n2)cc1`, the Potency is 23.9 µM (active). As for `COc1cc2ccccc2cc1C(=O)N1CCCC1`, the entry is “inactive”; as for `O=S(=O)(Nc1cccnc1)c1ccc(Br)c2ccccc12`, 26.9 µM (active). Consider `CN(C(=O)CN1C(=O)/C(=C/c2ccccc2Cl)SC1=S)C1CCS(=O)(=O)C1` (stereo unspecified), for which the Potency result is “inactive”. In the case of `CCOC(=O)Cn1c(=NC(=O)CSC(C)=O)sc2ccccc21`, the Potency entry was “inactive”. Under `Fc1ccc2[nH]c3c(N4CCN(c5ccccc5)CC4)ncnc3c2c1` stands 30.1 µM (active). `Cc1ccc(CN2C(=O)c3ccccc3Sc3ccc(C(=O)NCCN4CCOCC4)cc32)cc1`: the Potency entry is “inactive”. As for `O=C(COCc1cc(-c2cccs2)on1)NC1CCCCC1`, the entry is “inactive”. With `CC(=O)c1ccc(N(C(=O)CNC(=O)c2ccco2)C(C(=O)NC2CCCC2)c2ccncc2)cc1` (stereo unspecified), the Potency result is “inactive”.

As to `COc1cccc(OCC(O)CN2CC(C)CC(C)C2)c1` (stereo unspecified), the Potency entry is “inactive”. Regarding `O=C(Cn1ncc2c([nH]c3ccccc32)c1=O)NCC1CCN(Cc2ccc(F)cc2)CC1`, the Potency entry was “inactive”. As for `CN1C(=O)/C(=C/c2ccc(OCc3ccccc3F)cc2)NC1=S`, the entry is “inactive”; as for `CSc1nc(-c2ccc(Cl)cc2Cl)[nH]c(=O)c1C#N`, 6.75 µM (active); as for `CCN(CCCNC(=O)Cn1ncc2c([nH]c3ccc(C)cc32)c1=O)c1cccc(C)c1`, “inactive”. Under `CC(C)OCCCn1c(=O)c2ccccc2n2c(CCC(=O)NC3CCN(Cc4ccccc4)CC3)nnc12` stands “inactive”; under `O=c1nc(/C=C/c2ccccc2C(F)(F)F)cc(C(F)(F)F)[nH]1`, “inactive”; under `O=C1C(Nc2ccc(O)cc2)=C/C(=N/S(=O)(=O)c2cccs2)c2ccccc21`, 30.1 µM (active).

Consider `COc1ccc(CC(=O)Nc2cccc(-c3nnc(-c4cccc(C)c4)o3)c2)cc1OC`, for which the Potency is 4.26 µM (active).

For `CCCCOCCCNc1ncnc2c1[nH]c1ccccc12`, the Potency was 30.1 µM (active).

Take `Cc1ccc(CNS(=O)(=O)c2ccc(CN3C(=O)c4cccnc4C3=O)s2)o1`: the Potency result is “inactive”. Regarding `Cc1ccccc1NC(=O)C1C2CCCCC21` (stereo unspecified), the Potency result is “inactive”. For `C[C@@H](NC(=O)[C@@H]1Cc2ccccc2CN1)C(=O)NC1CCCCC1`, the Potency result was “inactive”. As for `O=c1cc(C(F)(F)F)[nH]c2c(C(F)(F)F)cccc12`, the figure is 2.39 µM (active); as for `Cc1ccc(-c2ccc(/C=N/N=C3/NC(=O)C(CC(=O)O)S3)o2)c([N+](=O)[O-])c1` (stereo unspecified), “inactive”. On to `COc1cc(OC)c(NC(=O)Cn2cnc3sc(C)c(S(=O)(=O)N4CCOCC4)c3c2=O)cc1Cl`, for which the Potency result is “inactive”. Turning to `O=C(O)c1nn(CC(=O)N2CCN(c3ncc(C(F)(F)F)cc3Cl)CC2)c(=O)c2ccccc12`, the Potency is 21.3 µM (active). As for `Fc1ccc2[nH]c3c(N4CCN(Cc5ccc6c(c5)OCO6)CC4)ncnc3c2c1`, the Potency was 23.9 µM (active). `CN(C)S(=O)(=O)c1ccc(C(=O)Nc2nc(-c3cccs3)cs2)cc1`: the Potency was 19 µM (active).

For `O=c1[nH]cccc1-c1nc2ccccc2n1Cc1ccc(F)cc1`, the Potency entry is “inactive”. Under `CC1CC(C)CN(CCCNC(=O)CN2C(=O)COc3ccc(S(=O)(=O)N4CCOCC4)cc32)C1` (stereo unspecified) stands “inactive”.

In the case of `Cc1c(C(=O)OC/C(O)=C(\C#N)c2nc3ccccc3[nH]2)oc2ccc(Br)cc12`, the Potency result is “inactive”. As for `CCC(=O)NC1=C(Cl)C(=O)C(NC(=O)CC)=C(Cl)C1=O`, the figure is 30.1 µM (active); as for `COc1ccc(C(NC(=O)c2c(F)c(F)c(F)c(F)c2F)c2ccccc2)cc1` (stereo unspecified), 26.9 µM (active).

Turning to `O=S(=O)(C/C(=C/CO)S(=O)(=O)c1ccccc1)c1ccccc1`, the Potency entry is “inactive”. On to `CC(=O)c1cccc(NS(=O)(=O)c2cc(-c3cnc(C4CC4)o3)ccc2C)c1`, for which the Potency is 21.3 µM (active). For the compound `O=C(O)c1ccc(S(=O)(=O)/N=C2\C=C(Nc3ccccc3F)C(=O)c3ccccc32)cc1`, the Potency was 37.9 µM (active). As for `COc1ccc(F)cc1CN1CCN(C(=O)CCC(=O)Nc2nnc(CC(C)C)s2)CC1`, the entry is “inactive”; as for `Cc1cc(C(=O)CSc2nc3ccccc3[nH]2)c(C)n1CC1CCCO1` (stereo unspecified), 21.3 µM (active); as for `Cc1cc(-n2c(C)cc(C(=O)CSc3[nH]c(=O)cc(C(F)(F)F)c3C#N)c2C)no1`, 9.53 µM (active).

Turning to `N#CC1=C(N)NC(SCc2ccc(Br)cc2)=C(C#N)C12CCCCC2`, the Potency is 23.9 µM (active). With `COc1cc(NS(=O)(=O)c2ccc(NC(=O)c3ccc(F)cc3)cc2)ncn1`, the Potency entry is “inactive”. Under `COc1cc([N+](=O)[O-])cc(/C=C2/SC(=S)N(Cc3ccccc3)C2=O)c1O` stands 10.7 µM (active); under `CC(=O)N/C(=C\c1ccc(Cl)cc1)C(=O)O`, “inactive”; under `N#Cc1ccc(C(=O)Nc2nc(-c3cccs3)c(C(=O)C(F)(F)F)s2)cc1`, 6.01 µM (active). Turning to `COCC(C)NC(=O)C1c2ccccc2Oc2ccccc21` (stereo unspecified), the Potency result was “inactive”. With `COC(=O)c1cc(=O)n(-c2c(Cl)cc(C(F)(F)F)cc2Cl)[nH]1`, the Potency entry was “inactive”.

Take `O=C(N/N=C/c1cccc(Oc2ccc([N+](=O)[O-])cc2[N+](=O)[O-])c1)c1cncc(Br)c1`: the Potency is 30.1 µM (active).

`c1ccc(C(c2nnnn2Cc2ccco2)N2CCN(c3nc4ccccc4s3)CC2)cc1` (stereo unspecified): the Potency result is “inactive”.

With `C=CCN1C(=O)/C(=C/c2ccc(OC(C)=O)c(OCC)c2[N+](=O)[O-])SC1=S`, the Potency was 7.57 µM (active). Consider `CCOc1cc(C(=O)NC2CC(C)(C)NC(C)(C)C2)cc(OCC)c1OCC`, for which the Potency result is “inactive”. Take `CC(C)(C)C(=O)NC(=S)NNC(=O)c1ccc(-c2ccccc2)cc1`: the Potency entry is “inactive”. Under `CCOC(=O)c1c(NC(=O)CN2C(=O)NC(C)(c3ccc(OC(F)F)cc3)C2=O)sc(C)c1C` (stereo unspecified) stands “inactive”; under `O=C(Nc1cc(Sc2nc3ccccc3s2)cc([N+](=O)[O-])c1)c1ccccc1F`, “inactive”.

As to `COc1cc(/C=C/C(=O)c2ccc(NS(=O)(=O)c3ccc(C)cc3)cc2)ccc1OC(F)F`, the Potency result is “inactive”. As for `Cc1c(Cl)sn(-c2ccc(Cl)cc2)c1=O`, the Potency is 26.9 µM (active).

In the case of `O=S(=O)(Nc1cccc(-c2ccc(N3CCCCCC3)nn2)c1)c1ccc(F)cc1`, the Potency result was “inactive”.

In the case of `Cn1c(CNC(=O)c2ccc(Cl)cc2)nnc1SCC(=O)NC1CCCC1`, the Potency result was “inactive”.
